Screens from PubChem BioAssay.
NS1 function inh – inhibitors of influenza NS1 protein function; Potency, µM (top dose mostly 46.1 µM); 270,000 compounds, 0.4% hits; AID 2326; calls by dose curve; also: actives are rising curves; nearly all actives have a fitted effect of over 50% in size
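Recovery from NS1-induced slow growth read by OD600 in budding yeast switched to galactose assay medium (pH 6.0, -URA) at 1:100 dilution. Compound 23 nl per well; the matching strain lacking NS1 serves as control.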
Shiga inhibitor – inhibitors of Shiga toxin in Vero cells | Vero cells, Shiga toxin protein synthesis inhibition reporter | inhibition, % at 38.7 µM | 290,000 compounds, 9.2% hits; in the data active = inhibition mostly above about 28%, no sharp cut-off; inactive = mostly below about 43%
SARS PLP yeast – blocks SARS-CoV papain-like protease in a yeast assay; S. cerevisiae expressing SARS-CoV PLpro, growth rescue; Potency, µM (highest dose often 32.9 µM), hits mostly activators; 330,000 compounds, 0.19% hits; AID 485353; calls by dose curve; also: nearly all actives have a fitted effect of over 55% in size
Pf growth 96h – P. falciparum growth inhibition at 96 hours | P. falciparum luciferase reporter growth, 96 h | Potency, µM (highest dose often 28.7 µM), usual class: inhibitors | 320,000 compounds, 6.9% hits | AID 504834
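Parasite growth measured via integrated firefly luciferase reporter in P. falciparum. Infected erythrocytes at 2% hematocrit, 0.05% parasitemia final were treated 96 hours at 37 C under 5% CO2, and luminescence was read.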
Pf growth 48h – P. falciparum growth inhibition at 48 hours (one generation); 310,000 compounds, 5.9% hits; P. falciparum luciferase growth in erythrocytes, 48 h; AID 504832; Potency, µM (highest dose often 28.7 µM), hits mostly inhibitors
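Luminescence readout; reporter = integrated firefly luciferase in P. falciparum. RBC culture at 2% hematocrit, 0.1% parasitemia final, 37 C/5% CO2; decreased signal taken as growth inhibition.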
Cycloheximide cs – counter-screen for Shiga toxin inhibitors: cycloheximide protein synthesis inhibition; cell reporter, cycloheximide protein synthesis inhibition counterscreen; max response, %; 300,000 compounds, 12% hits; AID 2314; in the data active = max response mostly above about 13%, no sharp cut-off; inactive = mostly below about 14%; also: read at 38.3 µM for the half of the compounds with a filed dose
Each line names hits and unclear results; the compound was inactive in the other large screens. In the library only some 21% were active in any assay of this set; here they are far more common. Unless noted, calls follow the shape of the dose curve; as a rule, active = well fitted inhibition curve with a large enough effect; inconclusive = small, poorly fitted or top-dose-only effect, or another doubt; inactive = no such curve, though single readings can be large or run the other way.

CC1CCN(c2ccc(NC(=S)NC(=O)c3ccc(-c4cccc([N+](=O)[O-])c4)o3)cc2)CC1	Pf growth 48h 4.65µM (no result: Pf growth 96h)
O=C(Nc1ccccc1Br)C(=O)N1CCCC1	Shiga inhibitor active, Cycloheximide cs 40
O=C(Nc1ccc2c(c1)OCCO2)c1cc2sccc2n1Cc1ccccc1	Shiga inhibitor 126.3, Pf growth 96h inconclusive, Pf growth 48h inconclusive
O=C(CSc1nnc(C2CCCCC2)n1Cc1ccccc1)NCc1ccco1	Cycloheximide cs 16 (no result: Pf growth 96h)
Cn1cc(CCC(=O)N2CCCC(C(=O)c3cccc4ccccc34)C2)cn1 (stereo unspecified)	Pf growth 48h inconclusive, Cycloheximide cs 36
CN1C2CCC1CC(OC(=O)c1ccc(Cl)cc1)C2 (stereo unspecified)	SARS PLP yeast inconclusive, Pf growth 48h inconclusive
N#CC1=C(N)SC(N)=C(C#N)C1c1cccc(O)c1	Pf growth 96h inconclusive
Cc1ccccc1C(=O)NCC(=O)OC1CCCCC1=O (stereo unspecified)	none (no result: NS1 function inh, Shiga inhibitor, Cycloheximide cs)
Cc1ccc(C(C[N+](=O)[O-])c2c(-c3ccccc3O)[nH][nH]c2=O)cc1 (stereo unspecified)	none
Cn1c(CCN2CCN(c3ccccc3)CC2)nc2cc(NC(=O)c3ccco3)ccc21	none (no result: Pf growth 48h)
C/C(=N\NC(=O)c1cccc(Br)c1)c1cccc(NC(=O)c2ccc(C)o2)c1	Shiga inhibitor 42, Cycloheximide cs 28
O=C(O)c1ccc(Cn2nnc3sc4c(c3c2=O)CCCC4)cc1	Shiga inhibitor 167, Cycloheximide cs 41 (no result: NS1 function inh)
CCOC(=O)c1cnc2ccc(OCC)cc2c1N1CCN(C)CC1	Pf growth 48h 8.3µM
c1ccc(CCn2nnnc2CN2CCCc3ccccc32)cc1	none
Cc1cc(NC(=O)c2cccs2)n(-c2ccccc2)n1	none (no result: Pf growth 48h)
COC(=O)C1=C(C)N(C)C(=S)NC1c1c(OC)ccc2ccccc12 (stereo unspecified)	Pf growth 96h inconclusive, Pf growth 48h inconclusive
COC(=O)Nc1sc2c(c1C(N)=O)CCC(C)C2 (stereo unspecified)	none
Nc1ccccc1Nc1nc2ccccc2[nH]1	NS1 function inh inconclusive, Shiga inhibitor 34, Pf growth 96h 10µM, Cycloheximide cs 27
CCOC(=O)Cc1c(C)c2ccc(N(CC)CC)cc2oc1=O	Shiga inhibitor 99.9, Pf growth 48h 3.7µM, Cycloheximide cs 19.3
O=C1[C@@H]2Cc3c([nH]c4ccccc34)C(c3cccc([N+](=O)[O-])c3)N2C(=O)CN1C1CCN(Cc2ccccc2)CC1 (stereo partly specified)	Pf growth 96h 14.7µM, Pf growth 48h 9.28µM
COc1ccc(N(C)C(=O)C2CCN(S(=O)(=O)c3cccc4nonc34)CC2)c(OC)c1	Pf growth 96h 9.3µM, Pf growth 48h inconclusive
Cc1cccc(CSc2nnc(CCCCCNC(=O)OC(C)(C)C)o2)c1	Pf growth 48h 9.28µM
CCn1c(P(C)(=O)O)nc2cc(NC(=O)c3ccccc3Cl)ccc21	none (no result: NS1 function inh)
Cn1nc(C(=O)Nc2cccc(Cl)c2)cc1C(=O)Nc1cccc(Cl)c1	Pf growth 48h inconclusive
CCC(=O)Nc1cc(C(=O)N2CCC3(CC2)OCCO3)ccc1S(=O)(=O)c1ccc(C)cc1	Pf growth 96h 3.7µM
Cc1nn(C)c(C(=O)Nc2cccc(CN3CCOCC3)c2)c1Br	none
CC(=O)c1cccc(NC(=O)N2CCCC2C(=O)Nc2ccccc2C)c1 (stereo unspecified)	Pf growth 96h inconclusive
Cc1ccc(Nc2nc(N)nc(CSc3nc4ccccc4s3)n2)cc1	Shiga inhibitor 37.2, Cycloheximide cs 37.0
CC(=O)Nc1ccc2nc(-c3ccccn3)[nH]c2c1	Shiga inhibitor 74, Pf growth 96h inconclusive, Cycloheximide cs 46
CN1C(=O)N(C)C(=O)C2(Cc3cc([N+](=O)[O-])ccc3N3CCN(C(=O)c4ccccc4)CC32)C1=O (stereo unspecified)	Pf growth 48h inconclusive
CC(C)(C)c1cc(NC(=O)c2cccc([N+](=O)[O-])c2)no1	NS1 function inh inconclusive, Shiga inhibitor 92, Cycloheximide cs 59
Cc1ccc(/C=C(/NC(=O)c2ccccc2)C(=O)NCCc2c[nH]c3ccccc23)o1	Pf growth 96h inconclusive
Cc1ccc(S(=O)(=O)N2CCN(c3ncnc4sccc34)CC2)cc1C	Pf growth 96h 11.7µM, Pf growth 48h 13.1µM (no result: NS1 function inh, Shiga inhibitor, Cycloheximide cs)
CC1c2ccsc2CCN1S(=O)(=O)c1ccccc1 (stereo unspecified)	none
CCCc1cc(N2CCN(C(=O)c3ccco3)CC2)n2c(nc3ccccc32)c1C#N	Pf growth 48h 11.7µM (no result: Pf growth 96h)
O=C(NC(C(=O)c1ccccc1)N1CCCCC1)c1ccccc1 (stereo unspecified)	Shiga inhibitor 72, Cycloheximide cs 33
CCCCN(CC(O)COc1cccc(C)c1)CC(O)COc1cccc(C)c1 (stereo unspecified)	Pf growth 96h 1.9µM, Pf growth 48h inconclusive
COc1ccc(CCNC(=O)CSc2nnc(-c3cccc(C)c3)o2)cc1OC	Pf growth 48h inconclusive (no result: Pf growth 96h)
CCOC(=O)c1[nH]c2ccccc2c1NC(=O)Nc1ccc(OC)cc1	Cycloheximide cs 9.9
CC(C)CCn1nnnc1C(C(C)C)N1CCC(C(N)=O)CC1 (stereo unspecified)	none
COc1ccc(NC(=O)c2ccccc2SC)cc1	Shiga inhibitor 67, Cycloheximide cs 54
NC(=O)c1cc([N+](=O)[O-])c(Cl)cc1NCc1cccnc1	none (no result: NS1 function inh, Shiga inhibitor, Cycloheximide cs)
Cc1nn(-c2ccccc2)c(C)c1/C=N/NC(=O)c1cc(-c2ccccc2)n[nH]1	Pf growth 96h 9.3µM, Pf growth 48h 15µM
Cc1ccc(NS(=O)(=O)Cc2ccccc2)nc1	Shiga inhibitor 56, Cycloheximide cs 25
Cc1cc(C)c(NC(=O)CN(C)C(=O)CNC(=O)c2cccs2)c(C)c1	none (no result: NS1 function inh, Shiga inhibitor, Cycloheximide cs)
CCOC(=O)N1CCC(NC(=O)c2cc3c(=O)[nH]c4ccccc4c3n2C)CC1	none (no result: NS1 function inh)
CN(C(=O)CNC(=O)c1ccc(Br)o1)C1CCCCC1	Shiga inhibitor 78.2, Pf growth 96h inconclusive, Cycloheximide cs 20.8
COc1ccccc1NS(=O)(=O)c1cccc(C(=O)N2CCCCCCC2)c1	none (no result: NS1 function inh, Shiga inhibitor, Cycloheximide cs)
CC(NC(=O)COc1cccnc1[N+](=O)[O-])c1ccc(Cl)cc1 (stereo unspecified)	none
C=CCn1c(SCC(=O)NCc2ccc3c(c2)OCO3)nc2scc(-c3ccc(F)cc3)c2c1=O	none (no result: Pf growth 48h)
COc1ccc(NC(=S)Nc2ccccc2C(F)(F)F)cc1	none
